Among the data in the supplement of paper PMC12067926 are relative growth values, retold here.

The experiment relates to Community 10. Nature of the experiment: relative growth (AUC of 72 h growth curve relative to DMSO control, dAUC) (ratio); higher = more growth (less inhibition), active = hit call of the paper. Particulars: 20 µM;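 active = growth AUC significantly below the DMSO wells by Dunnett test; inactive = the rest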. As to the method: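 Environmental bacterial isolates (Iceland stream sediment and Silwood Park soil) and whole stream-sediment communities were grown in LB from a 1:100 dilution with each pesticide at 20 µM (1% DMSO). A600 was read hourly for 72 h and the area under a spline-fitted growth curve (AUC) was computed. dAUC is the mean AUC of 3 biological replicates divided by the mean AUC of the DMSO controls. Significance was tested by Dunnett's test against the DMSO control.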
Turning to `CCCN(CCOc1c(Cl)cc(Cl)cc1Cl)C(=O)n1ccnc1`, the relative growth was 0.868 (inactive). Regarding `C/C(=N\C#N)N(C)Cc1ccc(Cl)nc1`, the relative growth was 1.15 (inactive). The value for `Oc1ccccc1-c1ccccc1` was 0.954 (inactive); that for `COC(=O)Nc1nc2ccccc2[nH]1` was 0.869 (inactive); that for `COP(=S)(OC)Oc1nc(Cl)c(Cl)cc1Cl` was 0.856 (inactive). The value for `CC1(C)CON(Cc2ccccc2Cl)C1=O` was 0.791 (inactive); that for `C#CCOc1ccc(CCNC(=O)C(OCC#C)c2ccc(Cl)cc2)cc1OC` (stereo not given) was 0.982 (inactive); that for `CC(C)OC(=O)Nc1cccc(Cl)c1` was 1.17 (inactive).

`Cc1c(COC(=O)[C@@H]2[C@H](/C=C(\Cl)C(F)(F)F)C2(C)C)cccc1-c1ccccc1` (racemic): the relative growth was 0.993 (inactive). With `CC(C)N1C(=O)c2ccccc2NS1(=O)=O` the figure was 0.86 (inactive). Regarding `COCC(=O)N(c1c(C)cccc1C)[C@H](C)C(=O)OC`, the relative growth is 0.999 (inactive). The value for `O=C(O)CNCP(=O)(O)O` was 0.952 (inactive); that for `CCc1nn(C)c(C(=O)NCc2ccc(Oc3ccc(C)cc3)cc2)c1Cl` was 0.804 (inactive). With `O=C1C=C(N(Cc2ccc(Cl)nc2)CC(F)F)CO1`, the relative growth is 0.814 (inactive). Regarding `CNC(=O)c1cc(C#N)cc(C)c1NC(=O)c1cc(Br)nn1-c1ncccc1Cl`, the relative growth was 0.859 (inactive). As to `CCNC(=O)NC(=O)/C(C#N)=N/OC`, the relative growth was 1.03 (inactive). The value for `CC(C)NC(=O)N1CC(=O)N(c2cc(Cl)cc(Cl)c2)C1=O` was 1.01 (inactive). Consider `Clc1ccc(C(c2ccc(Cl)cc2)C(Cl)(Cl)Cl)cc1`, for which the relative growth was 0.832 (inactive).

On to `COc1cc(C)c(C(=O)c2c(OC)ccc(Br)c2C)c(OC)c1OC`, for which the relative growth is 0.986 (inactive). `Cc1cccc2sc3nncn3c12`: the relative growth is 0.867 (inactive). With `CC1(C)C(C=C(Cl)Cl)C1C(=O)OC(C#N)c1ccc(F)c(Oc2ccccc2)c1` (stereo not given) the figure was 0.911 (inactive); with `CCc1cnc(C2=NC(C)(C(C)C)C(=O)N2)c(C(=O)O)c1` (stereo not given), 1.1 (inactive). For the compound `O=C(Nc1ccc(F)cc1F)c1cccnc1Oc1cccc(C(F)(F)F)c1`, the relative growth was 0.942 (inactive).

As for `Cc1cc(C)c(C2=C(OC(=O)CC(C)(C)C)C3(CCCC3)OC2=O)c(C)c1`, the relative growth is 0.848 (inactive). For `CCOC(=O)CC(SP(=S)(OC)OC)C(=O)OCC` (stereo not given), the relative growth was 0.992 (inactive). The value for `N#Cc1cc(Br)c(O)c(Br)c1` was 0.931 (inactive); that for `N#Cc1c[nH]cc1-c1cccc2c1OC(F)(F)O2` was 0.855 (inactive); that for `CCCCC(C#N)(Cn1cncn1)c1ccc(Cl)cc1` (stereo not given) was 0.956 (inactive). As for `COc1ccc(-c2ccccc2)cc1NNC(=O)OC(C)C`, the relative growth is 0.782 (inactive).

Take `CC[C@H]1CCC[C@H](O[C@H]2CC[C@H](N(C)C)[C@@H](C)O2)[C@@H](C)C(=O)C2=C[C@@H]3[C@@H](C=C(C)[C@@H]4C[C@@H](O[C@@H]5O[C@@H](C)[C@H](OC)[C@@H](OC)[C@H]5OC)C[C@@H]34)[C@@H]2CC(=O)O1.CC[C@H]1CCC[C@H](O[C@H]2CC[C@H](N(C)C)[C@@H](C)O2)[C@@H](C)C(=O)C2=C[C@H]3[C@@H]4C[C@H](O[C@@H]5O[C@@H](C)[C@H](OC)[C@@H](OC)[C@H]5OC)C[C@H]4C=C[C@H]3C2CC(=O)O1`: the relative growth was 0.772 (inactive). The value for `CC1=NNC(=O)N(/N=C/c2cccnc2)C1` was 0.983 (inactive); that for `CON(C)C(=O)Nc1ccc(Cl)c(Cl)c1` was 1.03 (inactive).

For `CCC(C)(C)C(=O)OC1=C(c2ccc(Cl)cc2Cl)C(=O)OC12CCCCC2`, the relative growth is 0.839 (inactive). `CCCC1COC(Cn2cncn2)(c2ccc(Cl)cc2Cl)O1` (stereo not given): the relative growth was 0.868 (inactive).

Regarding `COc1ncc(F)c2nc(S(=O)(=O)Nc3c(F)cccc3F)nn12`, the relative growth is 1.04 (inactive). Consider `Fc1ccc([C@]2(Cn3cncn3)O[C@H]2c2ccccc2Cl)cc1` (racemic), for which the relative growth was 0.962 (inactive). With `CC(C)CC(C)c1sccc1NC(=O)c1cn(C)nc1C(F)(F)F` (stereo not given) the figure was 0.715 (inactive); with `CNC(=O)CSP(=S)(OC)OC`, 0.887 (inactive); with `COP(=O)(NC(C)=O)SC` (stereo not given), 0.781 (inactive). The value for `N#CC(CCc1ccc(Cl)cc1)(Cn1cncn1)c1ccccc1` (stereo not given) was 1.09 (inactive).
